This is a sample that favours compounds with a hit; in the whole collection about 3.4% have one here.
TEAD-YAP inh: TEAD-YAP interaction inhibition; inhibition, % at 9.12 µM; 640,000 compounds, 1.4% hits; HEK-TIYL cells, TEAD-Gal4/YAP UAS-luciferase luminescence; AID 1259422; in the data active means inhibition above about 32%;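 further: 0% = median of test compound wells and 100% = reference inhibitor wells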
MITF inh: inhibitors of human MITF; O75030; AlphaScreen MITF homodimerization, bead proximity signal; inhibition, % at 2.6 µM; 650,000 compounds, 0.91% hits; AID 1259374; in the data active means inhibition above about 50%;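 further: 0% = vehicle wells with protein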
Target sequence (O75030 whole entry, looked up): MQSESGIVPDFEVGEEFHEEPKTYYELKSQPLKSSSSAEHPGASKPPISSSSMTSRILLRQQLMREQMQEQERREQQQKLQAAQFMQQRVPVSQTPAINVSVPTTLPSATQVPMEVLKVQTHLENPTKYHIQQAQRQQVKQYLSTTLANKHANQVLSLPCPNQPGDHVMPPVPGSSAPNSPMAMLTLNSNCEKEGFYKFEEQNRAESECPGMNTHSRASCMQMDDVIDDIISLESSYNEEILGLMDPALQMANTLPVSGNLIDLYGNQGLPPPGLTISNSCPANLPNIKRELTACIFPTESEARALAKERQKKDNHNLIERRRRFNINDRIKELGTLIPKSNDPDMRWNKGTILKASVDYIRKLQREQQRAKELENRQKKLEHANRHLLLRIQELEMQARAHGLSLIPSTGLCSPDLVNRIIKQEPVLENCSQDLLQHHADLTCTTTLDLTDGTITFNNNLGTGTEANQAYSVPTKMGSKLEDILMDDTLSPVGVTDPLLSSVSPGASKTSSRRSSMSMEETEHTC
FBW7 act: human FBW7 E3 ligase activation, primary screen; Q969H0; AlphaScreen FBW7–phospho-cyclin E peptide binding, activator screen; normalized activity (activation), % at 26.1 µM; 650,000 compounds, 0.13% hits; AID 1259310; in the data active means normalized activity above about 1.9%;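 further: purified mutant Fbw7 with reduced substrate affinity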
GPR151 activ: activators of human GPR151; Q8TDV0; PathHunter beta-arrestin GPR151 cells, luminescence; activation, % at 11.2 µM; 650,000 compounds, 1% hits; in the data active means activation above about 4.9%;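 further: 0% = median of compound wells and 100% = cells with positive control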
MITF inh conf: confirmation of human MITF inhibitors | shares compounds with MITF inh | AlphaScreen MITF homodimerization, biotin/His-MITF beads | inhibition, % at 2.6 µM | 4,700 compounds, 16% hits;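 active means inhibition above a cutoff derived from the DMSO control wells, cut at about 28% in these data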;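 further: 0% = MITF dimer wells with DMSO only; inhibitors lower the bead chemiluminescence by keeping MITF from dimerizing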
AlphaScreen DR: counter-screen: compounds optically interfering with AlphaScreen; shares compounds with MITF inh; AlphaScreen optical interference counterscreen, cell-free; IC50, µM; 480 compounds, 6% hits; call rule not given here
AlphaScreen intf2: AlphaScreen optical interference, counter-screen. shares compounds with MITF inh. LysRS AlphaScreen counterscreen, signal interference, triplicate. inhibition, % at 2.6 µM. 4,700 compounds, 7.6% hits;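 active means inhibition above a cutoff derived from the DMSO control wells, cut at about 30% in these data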
An asterisk follows results filed as active; / = no result shown.

SMILES | TEAD-YAP inh | MITF inh | FBW7 act | GPR151 activ | MITF inh conf | AlphaScreen intf2 | others
CN(C)c1ccc(N=C2Sc3cccc4cccc(c34)C2=O)cc1 | -12 | 18 | 0 | 2 | / | /
O=C(C1CC1)N1CCN(c2ccc(-c3ccccn3)nn2)CC1 | -15 | 122* | -2 | -6 | 112* | 101*
O=C(c1ccccc1F)N1CCN(c2ccc(-c3ccccn3)nn2)CC1 | -23 | 119* | -1 | 0 | 110* | 101*
CCC(=O)c1ccc(OCC(O)CN(CCO)CCO)cc1 (stereo unspecified) | 4 | 14 | 0 | -1 | / | /
CC(C)=C1C2CC2C2C(C(=O)O)C12 (stereo unspecified) | 15 | 60* | 0 | -1 | -3 | 5
Cc1cccn2c(=O)c3cc(C#N)c(=O)n(-c4nccs4)c3nc12 | 7 | -5 | 0 | 4 | / | /
COc1ccc(I)cc1CNCCCO | -15 | -4 | 0 | 0 | / | /
COCCCNCCOc1ccc(C(C)C)c(C)c1 | -11 | 60* | 0 | 0 | -1 | 6
O=C(c1ccccc1[N+](=O)[O-])n1cnc2ccccc21 | 4 | 56* | 0 | 1 | -3 | 12
O=C(O)c1ccc(-n2cccc2/C=C2/NC(=O)N(c3ccc(Cl)cc3)C2=O)cc1 | -15 | 55* | 0 | 0 | 74* | 34*
O=[N+]([O-])c1ccccc1S(=O)(=O)N1CCN(C2CCCCC2)CC1 | 0 | 51* | 0 | -1 | 10 | 17
CCOc1ccc(C(=O)Nc2nnc(COC)s2)cc1 | -19 | 10 | 0 | -1 | / | /
Cc1nn(-c2ccc(F)cc2)c(C)c1CNCc1ccccc1 | -3 | 70* | 0 | 0 | 25 | 10
COC(=O)c1ccc(NC(=O)CC2C(=O)N(c3ccc(F)cc3)C(=S)N2CCc2ccc(OC)c(OC)c2)cc1 (stereo unspecified) | -8 | 0 | 0 | 1 | / | /
O=C(COc1ccc(Cl)cc1)Nc1c2c(nn1-c1ccc(F)cc1)CS(=O)C2 (stereo unspecified) | 7 | 13 | 0 | 0 | / | /
c1ccc(-c2nc3cnccn3c2NCc2ccc3c(c2)OCO3)cc1 | -2 | -2 | 0 | 1 | / | /
CC1CC(C)CN(S(=O)(=O)c2ccc(NC(=O)c3ccco3)cc2)C1 (stereo unspecified) | 0 | 5 | 0 | 1 | / | /
CCOc1cc(C=O)ccc1OCCCCN1CCN(CC)CC1 | 10 | 71* | 0 | 2 | 9 | 10
O=C(c1ccncc1)N1CCN(Cc2ccc3ccccc3c2)CC1 | 5 | 79* | 0 | 1 | -17 | -5
Cc1ccc(OCCN2CCC(C)CC2)c([N+](=O)[O-])c1 | -10 | 64* | 0 | -1 | -2 | 4
COC(=O)c1cc(NC(=O)c2cccs2)c(=O)n2c(=O)c3c(C)c(C)sc3[nH]c12 | -5 | 2 | 0 | 0 | / | /
O=Cc1cccc(OCCCn2cnc3ccccc32)c1 | 14 | 66* | 0 | 2 | 26 | 10
O=C(O)C1CC(O)CN1S(=O)(=O)c1ccc(Cl)c(Cl)c1 (stereo unspecified) | 10 | 65* | 0 | -1 | -6 | -10
C/C=C/c1ccc(OCCCCN2CCNCC2)c(OC)c1 | -11 | 59* | 0 | 0 | 6 | 1
O=C(NCc1cccs1)c1nn2c(C(F)(F)F)cc(-c3ccco3)nc2c1Br | -4 | 78* | 0 | -1 | 5 | 20
SMILES | TEAD-YAP inh | MITF inh | FBW7 act | GPR151 activ | MITF inh conf | AlphaScreen intf2 | others
O=C(COc1ccc(Cl)cc1)Nn1c(=S)[nH]c2ccccc2c1=O | -4 | 10 | 0 | -1 | / | /
O=C(Nc1ccccc1)c1ccc2c(c1)C(=O)N(CCC1=CCCCC1)C2=O | 0 | 1 | 0 | 0 | / | /
Cc1ccc2c(c1)cc1c(=O)n(CC(=O)NCCCN3CCCCC3)nc(C)n12 | -5 | 63* | 0 | 0 | 8 | 10
O=C(c1ccc(F)cc1)N1CCN(Cc2cccc(Br)c2)CC1 | 9 | 58* | 0 | -1 | -7 | -6
CCCS(=O)(=O)N1CCN(Cc2cc(OC)c(O)c(OC)c2)CC1 | 2 | 56* | 0 | -2 | -2 | 11
CCOc1cc(C=O)ccc1OCc1ccc(C(=O)OC)o1 | -2 | -2 | 0 | 1 | / | /
CC(C)n1c(-c2cccs2)nc2c(NCCN3CCOCC3)ncnc21 | 11 | 10 | 0 | 0 | / | /
CCOC(=O)c1ccc(NC(=O)CSc2ccc(F)cc2)cc1 | -3 | 54* | 0 | -1 | 4 | 12
CCCCOC(=O)C1=C(C)NC(=O)NC1c1ccccc1Cl (stereo unspecified) | 2 | 10 | 0 | 1 | / | /
O=C(c1ccccc1F)N1CCN(Cc2ccccc2[N+](=O)[O-])CC1 | -3 | 62* | 0 | 0 | 7 | 17
O=C(Oc1cccc(N2C(=O)CCC2=O)c1)c1ccccc1Cl | 0 | 7 | 0 | -1 | / | /
COc1cc(OC)c(OC)cc1CN1CCN(Cc2cc(OC)c(OC)cc2[N+](=O)[O-])CC1 | 2 | 62* | 0 | 0 | 5 | 15
Cc1cc(C)nc(NS(=O)(=O)c2ccc(N3C(=O)C=CC3=O)cc2)n1 | -4 | 61* | -1 | 1 | 37* | 5 | AlphaScreen DR=>6.5
CCC1=NN2C(=N)/C(=C/c3cccc(OCCOc4ccccc4C)c3)C(=O)N=C2S1 | -53 | 14 | 0 | 0 | / | /
Cc1ccc(-c2nc(C#N)c(N3CCN(C(=O)c4ccc(Cl)cc4)CC3)o2)cc1 | -5 | 68* | 0 | 3 | -11 | -2
Cc1ccc(C)c(OCCCCNCCO)c1C | 1 | 56* | 0 | 0 | -13 | -3
Cc1cccc(Nc2nc(Cl)nc(NCCN3CCOCC3)n2)c1 | -1 | -1 | 0 | 1 | / | /
CC1CCN(CC(=O)Nc2ccc(N3CCCC3)cc2)CC1 | -7 | 55* | 0 | -1 | 13 | 13
CCCCCc1ccc(SCCc2ccc(C)nc2)cc1 | -2 | -12 | 0 | 0 | / | /
CCC(=O)c1ccc2cc(OC)ccc2c1 | -13 | 82* | 0 | 2 | 1 | 13
Cc1c(C(=O)N(C)Cc2ccco2)sc2ncnc(NCc3ccc4c(c3)OCO4)c12 | -11 | 4 | 0 | -1 | / | /
Cc1[nH]c(=O)[nH]c1C(=O)CCCCC(=O)OCC(=O)Nc1ccc(S(N)(=O)=O)cc1 | 19 | 95* | -1 | 2 | 101* | 75*
O=C(CSc1nc2ccc([N+](=O)[O-])cc2[nH]1)Nc1ccc(F)cc1 | 7 | 14 | 0 | 1 | / | /
O=CN1CCN(Cc2coc3c(Cl)cc(Cl)cc3c2=O)CC1 | 5 | 33 | 0 | 0 | / | /
CSc1ccc(CN2CCN(S(=O)(=O)c3ccc(F)cc3)CC2)cc1 | 5 | 45 | 1 | -2 | / | /
COc1ccc(C(=O)Oc2cc3c4c(c2)C(C)=CC(C)(C)N4C(=O)C3=O)cc1OC | 9 | 10 | 0 | 0 | / | /

Screens deposited in PubChem BioAssay by The Scripps Research Institute Molecular Screening Center.
